Laboratory results from the supplement of paper PMC11417369.
Over roughly 25,000 sequences, “ln(normalized median fluorescence intensity)” has its median near 9.7; the highest 2% begin near 11. The entries come from a sample that favours the highest values as a whole.

test system: PfAP2-HC AP2 domain (GST-tagged); assay: gcPBM binding intensity (ln(normalized median fluorescence intensity)); higher = stronger DNA binding
How it was run: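 An Agilent 4 × 180k array of primer-extended double-stranded 36-bp intergenic genomic probes, with negative controls, was incubated for 1 h with GST-tagged P. falciparum DNA-binding domains expressed in E. coli. Alexa488 anti-GST antibody detected bound protein, scanned at 488 nm. Binding intensity is the highest Masliner-normalised natural-log median intensity across replicate spots of either probe orientation.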

Sequence | gcPBM binding intensity (ln)
AAAATCACAAGACACACACACACAAAAAAAAAAAAA [CACACA_site6791] | 11.5
TACACGCATAAACACACACACACACCCATATATATA [CACACA_site8114] | 11.3
AAAGCACCCATGCACACACACAAAGGAAAAGAAAAA [CACACA_site6249] | 10.3
AATATAAAAATGTTTACACACACACCCAAATATATT [CACACA_site2511] | 10.2
AAAGAAAAAAAAAACACACACACACGCATTCAATAT [CACACA_site6169] | 10.7
GGCAACATTTGAAACACACACACATACAAACAAACA [CACACA_site3307] | 10.3
TTATACGATAATATGACACACAATACAAAAATGTAA [CACACA_site1918] | 9.86
ATGTATATGATTAAATGTACGTAAACAAATTTGTAA [XGTACX_site8174] | 9.81
ATGAACATATCAATTCTCAAAATAGGATGAGAGCAT [CACACA_negctrl_site230] | 9.6
TTATTTATTCTATGTGCATGTTATTTTTTTTTTTCG [TGCATGCA_site262] | 9.73
AAAACAAAAGAATTCACACATATATATATATATATA [CACACA_site4777] | 10.2
ATAGCATATATTTTTTGTACATATGTTATATATATA [XGTACX_site2184] | 9.66
AAATATGTCAAATATACACACATAATAAATATAATA [CACACA_site2310] | 9.99
AACGATTTACATCACTGTACTAATGATATACCTCAT [XGTACX_site7463] | 9.85
TTGAGAAAAATTAATGGTACACATATTATAAGTATA [XGTACX_site6539] | 9.7
ATTAAATACATTAACACACACACAAATATATACATA [CACACA_site2881] | 10.7
TTATGATGGTCTTTATAAGGGCACATTAAATTCGGC [TGCATGCA_negctrl_site166] | 9.35
AATAAGTATACACATACACACACACCCAAAAAAAAA [CACACA_site8034] | 11
TACTTTTTTCCTATTATGTTTCTTATTTTTATAAAT [XGTACX_negctrl_site561] | 9.78
TATCCATATTTGTTCACACACACACCGATTTATATA [CACACA_site5888] | 10.2
AATATTAAAAACAAAACACACAAAAAAAAATAAACT [CACACA_site6470] | 10.2
TTTTTGTTATATAAAGTGCAGTGACAAGCAGTTTAA | 9.56
TGGGAATAAAAACACACACACACACCGATATATATA [CACACA_site5875] | 11.3
AATAAAAAGGAACACACACACACACCGATATATATA [CACACA_site5895] | 11.2

Sequence | gcPBM binding intensity (ln)
TATGTTTTTCGGTATGCATGCATATGCTTAATAATA [TGCATGCA_site184] | 9.55
AAAAAAAAAAAACACACACACACACTAATACATACA [CACACA_site8135] | 10.6
TGATAATAAGCATACACACACACACCCAAAAAAAAA [CACACA_site721] | 11.2
ATGTTATAATTTAGTGTGCACATATTAAGAGGAACA | 10.1
AAAAAAAACGGACACACACACATACCCATACATACA [CACACA_site5574] | 10.5
CACGCACGCAGACACACACACACACGCACATATATA [CACACA_site6303] | 10.6
AATATATAAATATATACACACAAAAACATATATATA [CACACA_site1318] | 9.99
AAAAATTTGGCATACACACACACACCCACACCCACA [CACACA_site587] | 10.4
AAGAATTATAGAAACACACATACATACAGACATACA [CACACA_site1943] | 10.1
AGCATATTATCATATTGTACATATTATAATATATAT [XGTACX_site3907] | 9.69
TACAAACACCCATATACACACAAAAAAAAAATAAAA [CACACA_site5421] | 9.94
TTTTCTTGACCTATTATTCTTCTCATAGTATAATAT [GTGCAC_negctrl_site641] | 9.62
AAGAATGTTAATAGTACACACAATTATTATATAAAT [CACACA_site3739] | 9.93
TATTTATATGGACACACACACATATAAATAAATAAA [CACACA_site6346] | 10.2
AAAATATGTATGTAAAGTACTAATATACAAATTTTT [XGTACX_site5186] | 9.62
TATATATATATATACACACACACACCCCAAAGCGTA [CACACA_site64] | 11.1
TATGTGAATATAATCACACACAATACGGAAAGAGAC [CACACA_site7311] | 11.2
GATGTTGCAAAATTCTGTACATATAAATGTATACAT [XGTACX_site5009] | 9.64
ATATAATTATAAAATAAACACACATATATATTTATA [CACACA_site8039] | 9.91
AAATTTATGAACCTAGTGCAGAAATTAAAAAGATGA [GTGCAC_site9396] | 9.54
TGATTATAGACACGCGCACACACAACAAAAAAAAAA [CACACA_site9179] | 10.1
AGAAGCATACATCAAGCACACACACCCACACCCACA [CACACA_site8014] | 11.4
AAGGTAAACAGACACACACACATACAAAAAAAAAAA [CACACA_site3768] | 10.8
AAATATAAAAATAGCACACATATATACATATATATA [CACACA_site56] | 9.88

Sequence | gcPBM binding intensity (ln)
AGGATACACGGACACACACACATATATATATATATA [CACACA_site4654] | 10.6
GATACCTATAGACACACACACATACCTATATACATA [CACACA_site7586] | 10.9
CTAATCGTGCACAACTGTACATTTGTCAAGGGCAAT [XGTACX_site8662] | 9.62
ATGTACCTATTTCATACACACACACCCACAAACAAA [CACACA_site8232] | 10.4
TATATATAAAAACACACACACACACCCTATAATTAT [CACACA_site4063] | 11.3
TTGTTATAGAAGCATTCACACACACCCATACATACA [CACACA_site8414] | 10.8
ATTTGGCATAAACACACACACACACCCACCCACATA [CACACA_site8096] | 10.9
TCTCATAGTAGACACACACACACACGCACATATATA [CACACA_site6916] | 11.3
CATATATTTTGAAACACACACATATATAATATACAT [CACACA_site1158] | 10.4
ATGTCCTATATTAGTACACACATGAAAATATAAATA [CACACA_site7497] | 9.66
AACATTATAAGACACACACACACATATATAAATATA [CACACA_site6622] | 11.2
ATTTATTTTTTACATTGTACATATTTATTCCTTTTA [XGTACX_site8028] | 9.95
AACACCCACAGACACACACACAAAAATGATTAAAAA [CACACA_site2433] | 10.9
ATTCAATAAACGTATTGTACAAAAGAACGATATATT [XGTACX_site2533] | 9.78
TATATATATATATATTGTACATAATGTATATATGTT [XGTACX_site3448] | 9.74
TATAAATATATATATACACACACATACACAAAAAAA [CACACA_site9191] | 10.5
TAAATAAATACATACACACACATACAGATATATATA [CACACA_site5690] | 10.5
AAAAAACAGACATACACACACACACCCATATATATA [CACACA_site3392] | 10.8
TGTATGTTTATTTATCGTACATATATATATATATAT [XGTACX_site7315] | 10.1
AAAAAAAAAAAAAACACACACATATATATATATATA [CACACA_site1891] | 10.4
TAAAAGGATACATATACACACATATATATATATATA [CACACA_site2791] | 9.85
AAACCGTGGGAGCACACACACACACCGACACATATA [CACACA_site4338] | 10.4
GTATTACAACGACACACACACCTATATATCATAGTA [CACACA_site7877] | 10.5
ATACTAAAGAAACACACACACATATATATATAGAAT [CACACA_site100] | 10.9

Sequence | gcPBM binding intensity (ln)
CACACGCACGAACACACACACATATAAATATAAATA [CACACA_site6299] | 10.2
AACACGCGCAGACACACACACACACCCACATATATA [CACACA_site2205] | 10.6
ATATAAATATGTTCTGCACACAAATAAGTGTTTGAA [CACACA_site9291] | 9.79
ATATGTCACTTGTATACACACATATAGATTTCAATC [CACACA_site7519] | 9.94
TATAAAACACACACACATATATATATATATTTATAT [TGCATGCA_negctrl_site48] | 11.2
TTTTTGTAATGACACACACACAAACAGAAAAAATAA [CACACA_site7062] | 10.2
TTTGTGTGTGCGTGTGCATGTTGTTTTTTTCTATAA [TGCATGCA_site17] | 11.7
TATAAATAAATTTATACACACACACCCATATATATA [CACACA_site8183] | 10.3
TGAACACAGACAAATACACACAAAAAAAATAAATAA [CACACA_site4298] | 10
TAAAGAATATTATAAACACACACTTTATAAAGAATT [CACACA_site114] | 9.91
ACGTTTTATTTTTATTGTACTCACATTGAAATGAAT [XGTACX_site6094] | 10
TATAATTTAACGACATGTACATATAAAAAAATATTT [XGTACX_site2395] | 9.75
AGAAAGAAAGAATACACACACACATATATAAATATC [CACACA_site7716] | 10.4
TATTTATATAGACACACACACATATATTTATATTTT [CACACA_site7240] | 10.4
AATATATACATATATACACACACATATATATATATA [CACACA_site8907] | 10.2
CATACACAGAAACACACACACATATATATATATATA [CACACA_site4519] | 10.2
CATATATAACAATTCTCACACATAAAAAAAAAAAAT [CACACA_site4564] | 9.76
TATTTATAAAAAAATACATGCATTTTTTTTTTTTTT [TGCATGCA_site65] | 9.36
TAATTTTTTAGACACACACACATATAAATATAAATA [CACACA_site6195] | 10.8
AAACCGTGGGAGCACACACACACACGCGCACATATA [CACACA_site6288] | 10.5
ATAATTTGGAAACACACACACACACCCACATATATA [CACACA_site2286] | 10.5
AAAAAACACGCACATACACACAAAAATGTTATAAAT [CACACA_site6188] | 10.2
CACACCCACAGACACACACACACATATATAATATAT [CACACA_site594] | 11.4
TACGCGAAATGAATATGTACATATATGAGGGCATAT [XGTACX_site4293] | 9.75
